# Experimental data as given in the supplement of paper PMC8728848.
# The sample as a whole holds a higher share of the strongest signals than the screen did.
# B1: MVL (Microcystis viridis), Q9RHG4 (protein)
# chain: MASYKVNIPAGPLWSNAEAQQVGPKIAAAHQGNFTGQWTTVVESAMSVVEVELQVENTGIHEFKTDVLAGPLWSNDEAQKLGPQIAASYGAEFTGQWRTIVEGVMSVIQIKYTF
# Assays:
# Assay in all cases: glycan array binding signal (z-score within array); higher = stronger binding
# Details in all cases: glycan notation: IUPAC condensed, linker removed
# Fuc(a1-2)Gal(b1-4)Glc6S = molecular target: Fuc(a1-2)Gal(b1-4)Glc6S
# In short: (§1)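 Columns mapping to the same glycan were averaged after glycan names were converted to IUPAC-condensed notation. The data come from 3228 arrays in the Consortium for Functional Glycomics database, limited to those with an available protein sequence. Binding is reported as a within-array Z-score averaged across arrays of one protein sequence and across linkers.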
# [1] = molecular target: Fuc(a1-2)[GalNAc(a1-3)]Gal(b1-4)Glc
# In short: as §1
# [2] = molecular target: Gal(b1-3)Gal(b1-4)GlcNAc(b1-2)Man(a1-3)[Gal(b1-3)Gal(b1-4)GlcNAc(b1-2)Man(a1-6)]Man(b1-4)GlcNAc(b1-4)GlcNAc
# In short: as §1
# [3] = molecular target: Gal(b1-3)GlcNAc(b1-2)Man(a1-3)[Gal(b1-3)GlcNAc(b1-2)Man(a1-6)]Man(b1-4)GlcNAc(b1-4)GlcNAc
# In short: as §1
# [4] = molecular target: Gal(b1-3)[Fuc(a1-4)]GlcNAc
# In short: as §1
# Gal(b1-4)GlcNAc = molecular target: Gal(b1-4)GlcNAc
# In short: as §1
# [5] = molecular target: Gal(b1-4)GlcNAc(b1-3)Gal(b1-3)GlcNAc
# In short: as §1
# Gal3S(b1-3)GlcNAc = molecular target: Gal3S(b1-3)GlcNAc
# In short: as §1
# Gal3S4S(b1-4)GlcNAc = molecular target: Gal3S4S(b1-4)GlcNAc
# In short: as §1
# GalNAc(a1-3)Gal = molecular target: GalNAc(a1-3)Gal
# In short: as §1
# GalNAc(a1-3)GalNAc = molecular target: GalNAc(a1-3)GalNAc
# In short: as §1
# [6] = molecular target: GalNAc(b1-3)Gal(a1-4)Gal(b1-4)GlcNAc
# In short: as §1
# [7] = molecular target: GlcNAc(a1-4)Gal(b1-4)GlcNAc(b1-3)Gal(b1-4)[Fuc(a1-3)]GlcNAc(b1-3)Gal(b1-4)[Fuc(a1-3)]GlcNAc
# In short: as §1
# [8] = molecular target: GlcNAc(b1-4)GlcNAc(b1-4)GlcNAc(b1-4)GlcNAc(b1-4)GlcNAc
# In short: as §1
# [9] = molecular target: GlcNAc(b1-4)GlcNAc(b1-4)GlcNAc(b1-4)GlcNAc(b1-4)GlcNAc(b1-4)GlcNAc
# In short: as §1
# [10] = molecular target: GlcNAc6S(b1-3)Gal(b1-4)GlcNAc
# In short: as §1
# [11] = molecular target: Kdn(a2-3)Gal(b1-4)[Fuc(a1-3)]GlcNAc
# In short: as §1
# [12] = molecular target: Man(a1-2)Man(a1-2)Man(a1-6)[Man(a1-3)]Man
# In short: as §1
# [13] = molecular target: Man(a1-2)Man(a1-3)[Man(a1-2)Man(a1-6)]Man(a1-6)[Man(a1-2)Man(a1-2)Man(a1-3)]Man
# In short: as §1
# [14] = molecular target: Man(a1-2)Man(a1-3)[Man(a1-2)Man(a1-6)]Man(a1-6)[Man(a1-3)[Man(a1-6)]Man(a1-6)]Man(b1-4)GlcNAc(b1-4)GlcNAc
# In short: as §1
# [15] = molecular target: Man(a1-2)Man(a1-3)[Man(a1-6)]Man(a1-6)[Man(a1-2)Man(a1-3)]Man(b1-4)GlcNAc(b1-4)GlcNAc
# In short: as §1
# [16] = molecular target: Man(a1-2)Man(a1-6)[Man(a1-3)]Man(a1-6)[Man(a1-2)Man(a1-2)Man(a1-3)]Man(b1-4)GlcNAc(b1-4)GlcNAc
# In short: as §1
# Man(a1-3)[Man(a1-6)]Man = molecular target: Man(a1-3)[Man(a1-6)]Man
# In short: as §1
# [17] = molecular target: Man(a1-3)[Man(a1-6)]Man(a1-6)[Man(a1-2)Man(a1-3)]Man(b1-4)GlcNAc(b1-4)GlcNAc
# In short: as §1
# [18] = molecular target: Man(a1-3)[Man(a1-6)]Man(a1-6)[Man(a1-3)]Man(b1-4)GlcNAc(b1-4)GlcNAc
# In short: as §1
# [19] = molecular target: Man(a1-3)[Man(a1-6)]Man(b1-4)GlcNAc(b1-4)GlcNAc
# In short: as §1
# [20] = molecular target: Neu5Ac(a2-3)Gal(b1-4)GlcNAc6S
# In short: as §1
# [21] = molecular target: Neu5Ac(a2-3)Gal(b1-4)[Fuc(a1-3)]GlcNAc
# In short: as §1
# [22] = molecular target: Neu5Ac(a2-6)Gal(b1-4)GlcNAc
# In short: as §1
# [23] = molecular target: Neu5Ac(a2-6)Gal(b1-4)GlcNAc(b1-2)Man(a1-3)Man(b1-4)GlcNAc(b1-4)GlcNAc
# In short: as §1
# [24] = molecular target: Neu5Ac(a2-6)Gal(b1-4)GlcNAc(b1-3)Gal(b1-4)GlcNAc
# In short: as §1
binder,measurement,setting,value
B1,glycan array binding signal (z-score),Fuc(a1-2)Gal(b1-4)Glc6S,-0.234
same,glycan array binding signal (z-score),[1],-0.201
same,glycan array binding signal (z-score),[2],1.85
same,glycan array binding signal (z-score),[3],1.51
same,glycan array binding signal (z-score),[4],-0.232
same,glycan array binding signal (z-score),Gal(b1-4)GlcNAc,-0.227
same,glycan array binding signal (z-score),[5],-0.23
same,glycan array binding signal (z-score),Gal3S(b1-3)GlcNAc,-0.239
same,glycan array binding signal (z-score),Gal3S4S(b1-4)GlcNAc,-0.243
same,glycan array binding signal (z-score),GalNAc(a1-3)Gal,-0.231
same,glycan array binding signal (z-score),GalNAc(a1-3)GalNAc,-0.243
same,glycan array binding signal (z-score),[6],-0.243
same,glycan array binding signal (z-score),[7],0.006
same,glycan array binding signal (z-score),[8],0.051
same,glycan array binding signal (z-score),[9],-0.006
same,glycan array binding signal (z-score),[10],-0.119
same,glycan array binding signal (z-score),[11],-0.121
same,glycan array binding signal (z-score),[12],-0.183
same,glycan array binding signal (z-score),[13],7.38
same,glycan array binding signal (z-score),[14],5.26
same,glycan array binding signal (z-score),[15],2.01
same,glycan array binding signal (z-score),[16],6.83
same,glycan array binding signal (z-score),Man(a1-3)[Man(a1-6)]Man,-0.232
same,glycan array binding signal (z-score),[17],2.68
same,glycan array binding signal (z-score),[18],2.72
same,glycan array binding signal (z-score),[19],1.59
same,glycan array binding signal (z-score),[20],-0.238
same,glycan array binding signal (z-score),[21],-0.23
same,glycan array binding signal (z-score),[22],-0.241
same,glycan array binding signal (z-score),[23],0.179
same,glycan array binding signal (z-score),[24],-0.236
